# From ChEMBL document CHEMBL4513216, “Probing the Open Global Health Chemical Diversity Library for Multistage-Active Starting Points for Next-Generation Antimalarials” (ACS Infect Dis, 2020)
# The whole screen tested about 69,000 compounds, of which about 8,600 (12%) showed an effect of 50% or more. The list comes from a sample in which strong results are over-represented; it also holds similar structures and randomly drawn compounds.
# System: Plasmodium berghei
# Test: Screen against P. berghei liver stage (PbLuc), transformed with Luciferase, at 10uM
# Type: functional, HepG2
# Conditions: tested at 10 uM
row,Structure (SMILES),INHIBITION
1,CC(C)CNC(=O)Nc1ccc(CN2CCOC2=O)cc1,23.2%
2,Cc1nc(CN2CC[C@@H]3O[C@@H](C(=O)N4CCOCC4)C[C@@H]32)cs1,30.9%
3,COCC(=O)N1CCC[C@]2(C(=O)N(C)C)CN(c3ccccn3)C[C@@H]2C1,-4.56%
4,Cc1cc(N(C)C)nc(C2(C)CCCN2CC(N)=O)n1 (stereo unspecified),18.8%
5,CCNC(=O)NC(=O)CN1CCC(c2c[nH]c3ccc(OC)cc23)CC1,62.6%
6,NCc1cnn(-c2ccccc2C(=O)NCCc2ccncc2)c1,8.72%
7,O=C(O)c1ccc(S(=O)(=O)Nc2ccccc2CC(F)(F)F)c(F)c1,53.3%
8,COc1cn(CC(=O)N2CCN(c3ccc(F)cc3)CC2)c(C)cc1=O,39.6%
9,c1ccc(Oc2nccnc2C2CCN(C3CCOCC3)CC2)cc1,-38.3%
10,O=C(CCC1CCCN(C(=O)CCc2ccc(F)c(F)c2)C1)NC1CC1 (stereo unspecified),75.4%
11,O=C1CC(c2ccncc2)C2(CCN(C(=O)c3ccc[nH]3)CC2)N1 (stereo unspecified),33.5%
12,COc1cccc(CSc2nnc(C)n2CC(N)=O)c1,-15.1%
13,CN(C)C(=O)CN1CCc2ncnc(N(C)C)c2CC1,3.17%
14,Cc1ccc(N2CCN(C(=O)COc3nccc(C)n3)CC2)nn1,50.5%
15,COC(=O)CC(C1=Cc2ccccc2OC1)c1oc(C)cc(=O)c1O (stereo unspecified),11.6%
16,Cc1cc(C)n2c(CCCNS(=O)(=O)c3cccs3)nnc2n1,31.3%
17,COc1ccc(CN(C)CC2(O)CCNC2)cc1 (stereo unspecified),20.85%
18,Cc1nnc(CN(C)C2CCN(Cc3nc4ccccc4n3C)C2)o1 (stereo unspecified),-25.8%
19,Cc1cnn(C2CCCN(C(=O)c3ccc(N4CCCC4)nn3)C2)c1 (stereo unspecified),25.1%
20,CC1CC(=O)c2cc(C(=O)N3CCOCC3)c(=O)[nH]c2C1 (stereo unspecified),13.9%
21,CCOC(=O)NCCC(=O)NCc1ccc(Oc2cccc(F)c2)nc1,35.5%
22,Cc1nc(C2CCN(S(C)(=O)=O)CC2)nc(N2CCCC2)c1C,11.25%
23,COCCCC1CCCCN1C(=O)c1ccc(SCCO)cc1 (stereo unspecified),52.6%
24,CCS(=O)(=O)N1CCCC2(COCCN(c3nncs3)C2)C1 (stereo unspecified),28.2%

row,Structure (SMILES),INHIBITION
1,O=C(Nc1cnn(Cc2ccccc2)c1)N1CCN(CCO)CC1,-26.8%
2,Cc1ccccc1CN1CCCC1c1cccc(Nc2nccs2)n1 (stereo unspecified),71.8%
3,O=C(N[C@@H]1CCN(c2nccc3ccccc23)C[C@H]1O)c1cnccn1,5.78%
4,Cc1cnc(C)c(N2CCN(CCCc3ccncc3)CC2)n1,76%
5,CCn1nc2c(cc1=O)CN(Cc1nc(-c3ccsc3)no1)CC2,7.7%
6,Cc1csc(N2CCCN(C(=O)Cc3cccs3)CC2)n1,14.4%
7,CC(C)COC(C)C(=O)NCCNS(C)(=O)=O (stereo unspecified),2.29%
8,O=C(NCCC(=O)N1CCCc2ccccc21)c1cc(F)cc(F)c1,-19.9%
9,CC1(C)CNC(=O)c2nc(CCN3CCCCC3CO)[nH]c2C1 (stereo unspecified),24.4%
10,CCn1ncc2c1C(COC)CN(Cc1ccc(F)cc1)C2 (stereo unspecified),-2.35%
11,Cc1c(Cl)c(C(F)(F)F)nn1C(C)C(=O)NN1CCN(C)CC1 (stereo unspecified),35.7%
12,CCS(=O)(=O)N1CCc2c(cccc2NCc2nc(C)c(C)o2)C1,52.6%
13,COCC1COCCC12CCN(C(=O)CC1Cc3ccccc3C1)CC2 (stereo unspecified),23.6%
14,CC(C)Cc1ncc2c(n1)CN(c1cc(NCCO)nc(N)n1)C2,27.7%
15,CCN(CCNC(=O)c1cccnc1OCCOC)C1CC1,34.7%
16,Cc1ccc(CN2CCC3(CC2)CC3CN(C)Cc2cccnc2)o1 (stereo unspecified),-24.9%
17,CCS(=O)(=O)N1CCC2(CC1)CC[C@@]1(C(=O)N(C)C)CN(C)C[C@@H]21,-10.5%
18,O=C(Nc1cnn(CCN2CCOCC2)c1)c1ccccc1O,55.9%
19,COc1ccccc1C1(CNC(=O)NCc2noc(C)n2)CC1,4.66%
20,CC(C)c1noc(C(C)N2CCN(Cc3cccs3)CC2)n1 (stereo unspecified),15.5%
21,COc1cc(N2CCC3(CC2)CNC(=O)CO3)ncn1,16.6%
22,CCOC1COC2(CCN(Cc3cccc(C)n3)CC2)C1 (stereo unspecified),25.6%
23,Cc1n[nH]c(C)c1CCc1nc(C2CC2)n[nH]1,50.7%
24,O=C1OCC(CO)N1Cc1cccc(Cl)c1F (stereo unspecified),28.7%

row,Structure (SMILES),INHIBITION
1,CC[C@@H](C)[C@@H](N)C(=O)Nc1cccc(-c2cnc(N(C)CCO)nc2)c1,8.53%
2,CC1CN(Cc2cccc(C#N)c2)CCN1c1ccc2nncn2n1 (stereo unspecified),53.5%
3,CCS(=O)(=O)N1C[C@H]2CN(Cc3cccc(C)c3)C(=O)[C@H]2C1,-1.36%
4,CC(C)N1CCC(Nc2ccn(C)n2)C1=O (stereo unspecified),23.1%
5,O=S1(=O)c2cccnc2OC(Cc2ccccc2)CN1CC1CC1 (stereo unspecified),24.5%
6,CCCn1cc(NC(=O)c2ccc(S(C)(=O)=O)cc2)ccc1=O,-5.65%
7,COCCN1CCC(c2cncc(-c3cccc(Cl)c3)n2)CC1,-5.71%
8,c1ccc(CN2Cc3nccn3CC(Cn3cccn3)C2)nc1 (stereo unspecified),56.6%
9,COC(=O)c1ncccc1N1CCCC1,-0.71%
10,CC(C)(C(=O)NCC1CCN(Cc2cccnc2)C1)c1ccccc1 (stereo unspecified),6.66%
11,CC(=O)N1CCCC1c1nc(C)no1 (stereo unspecified),7.05%
12,CNC(=O)CN(C)c1nc(-c2ccncc2)nc2c1CCN(C(C)=O)C2,31.8%
13,O=S(=O)(NCC1(c2cccs2)CCOCC1)c1cccnc1,-115%
14,O=C(CCN1CCCO1)N1CC[C@@H](c2ccc3ccccc3c2)[C@H](O)C1,8.74%
15,O=C(c1scc2c1OCCO2)N1CCOC(Cc2cccc(F)c2)C1 (stereo unspecified),-22%
16,COCCN1CCC12CCN(C(=O)c1ccsc1)CC2,-20.8%
17,COc1ccc(CNC(C)c2ccc(Cl)c(Cl)c2)c(OC)c1OC (stereo unspecified),70.5%
18,Cc1cc(NC(=O)CCn2nc(C)c3ccccc32)n(C)n1,26.7%
19,Cn1nc(C2CC2)cc1C(=O)N1CCC(c2nnsc2S(C)(=O)=O)CC1,18.14%
20,CCCOc1cc(CNC(=O)Nc2ccc(C)cc2)ccn1,-14.5%
21,Cc1cccc(CN2CCC3(CCCN(Cc4cnn(C)c4)C3)C2)n1 (stereo unspecified),64.7%
22,CC(C)NC(=O)C1CN(C(=O)N2CCCC2)CC12CCOCC2 (stereo unspecified),22.7%
23,CC(Cn1cccn1)NC(=O)NCc1ccc(S(C)(=O)=O)cc1 (stereo unspecified),19.5%
24,CC(=O)N[C@@H]1CN(C(=O)c2ccc[nH]2)C[C@H]1c1ccc(C)o1,45.1%

row,Structure (SMILES),INHIBITION
1,CCOCCCNC(=O)c1cc(OC)c2ccoc2c1,6.11%
2,CCn1ncc(CN2CCC(c3ncc(Cl)cc3S(C)(=O)=O)CC2)c1C,20.57%
3,O=C(CCCNC(=O)Nc1ccc(F)cc1)Nc1cn[nH]c1,20.7%
4,Cc1cc(-c2nc(-c3c(C)ncc4c3CCNC4)no2)nc(C)n1,33.7%
5,Cc1nn(-c2ccccc2)c(C)c1-c1ccnc(N2CCCNCC2)n1,85.8%
6,CN1CCN(Cc2cn3c(n2)CN(Cc2cccnc2)CC3)CC1,30.7%
7,CC(C)(C)c1cnc(CN2CCC(NC(=O)CC3CCCC3)CC2)o1,28.7%
8,CNC(=O)[C@H]1C[C@@H]2CN(C(=O)c3cccnc3)C[C@@H]2N1S(C)(=O)=O,10.5%
9,CCN(CC)C1CCN(C(=O)c2cc(-n3cccn3)ccc2Cl)CC1,14.6%
10,CC(C)CC(C)NC1CCN(c2cccc(-c3cscn3)c2)CC1 (stereo unspecified),34.1%
11,CCN(CC)C(=O)c1ccc(Cl)c(NC(=O)c2cc[nH]n2)c1,9.41%
12,CC(C)c1cc(=O)[nH]c(-c2ccccc2CN2CCC(C)(C)C2)n1,29.4%
13,COCC1CC2(CCN(Cc3ccccn3)CC2)CN1c1ncccn1 (stereo unspecified),8.67%
14,O=C(Cc1ccc2c(c1)CCCC2)N[C@@H]1CC[C@@H](n2ccnc2)[C@@H]1O,64.9%
15,Nc1nccc(NCc2cc3n(n2)CCCN(C(=O)C2CCC2)C3)n1,28.5%
16,O=C(c1ncccn1)N1CCC2(CC1)COC(COc1ccccn1)C2 (stereo unspecified),12.6%
17,Cc1cccc(CN2C(=O)CCC23CCN(C(=O)c2ccco2)CC3)c1,-7.28%
18,CC(c1cccc(S(N)(=O)=O)c1)N(C)CCCOc1ccccc1 (stereo unspecified),23.4%
19,CC(=O)c1cnc(N(C)Cc2cnc3ccccc3n2)nc1C,62.7%
20,CC(C)(C)c1nc(CN2CCC(N3CCCCC3)CC2)no1,56.3%
21,Cc1cccc(-c2noc(CNC(C)Cn3cc(C)cn3)n2)c1 (stereo unspecified),25.4%
22,NC(=O)COc1ccc(C(=O)N2CCCC(n3ccnc3)C2)cc1 (stereo unspecified),-19.4%
23,CC(C)NC(=O)N1CCC[C@H]1C(=O)NCCCc1cnn(C)c1,-34.6%
24,COc1cccc2c1OCC(Cc1ccc(N)nc1C)C2 (stereo unspecified),6.83%

row,Structure (SMILES),INHIBITION
1,CS(=O)(=O)CCCNC1CCCN(Cc2noc(C3CC3)n2)C1 (stereo unspecified),19.5%
2,O[C@@H]1CN(Cc2ccncc2)C[C@H]1Oc1ccccc1,39.7%
3,Cc1nnc([C@@]23CCO[C@@H]2CCN(S(C)(=O)=O)C3)o1,23.3%
4,CCCN(CCc1ccccn1)C(=O)CCc1cnn(C)c1,65.2%
5,O=C1CCCN1Cc1nnc2n1CCN(Cc1ccco1)CC2,-8.23%
6,CCN(CC)C1CCN(c2ncnc3c2CCN(C(=O)C2CC2)C3)C1 (stereo unspecified),64.5%
7,O=C(c1ccnnc1)N1CCC2(CC1)CCN(C(=O)c1cccnc1)C2,16.8%
8,CCNC(=O)CNC(=O)c1nc(C2CC2)n(-c2ccccc2Cl)n1,-37.6%
9,Fc1ccc(CN2CCCC(c3nccnc3-n3ccnc3)C2)cc1 (stereo unspecified),6.32%
10,CCOCC1CN(CC2CCC2)Cc2nnn(CC3CC3)c21 (stereo unspecified),44.4%
11,Cc1cc(C(=O)N2CCN(c3nc4c(F)cccc4s3)CC2)no1,-18.5%
12,O=C(CCCc1ccc(Cl)cc1)N1CCC(c2nnc[nH]2)CC1,20.9%
13,CCn1c(C2CCN(C(=O)c3cc(Cl)no3)CC2)nn(C)c1=O,-34.7%
14,O=C1CO[C@@H]2CN(S(=O)(=O)c3ccccc3F)C[C@H]2N1,44.4%
15,Cc1cnn(CC2CN(Cc3nc4ccccc4c(=O)[nH]3)CCO2)c1 (stereo unspecified),29.4%
16,CCC(=O)Nc1ccc(F)cc1OC,27.6%
17,Cc1nc(CN2C[C@@H]3CN(C(=O)c4ccnnc4)C[C@@H]3C2=O)cs1,13.6%
18,CC(C)c1nccn1C1CCCN(C(=O)CCc2cscn2)C1 (stereo unspecified),62.1%
19,O=C(CCO)N[C@H]1CN(CC2CCC2)C[C@@H]1c1ccccc1,-13.1%
20,CN1CCN(C(=O)Cn2nc(C(F)(F)F)c(Br)c2C2CC2)CC1,16.5%
